Hits are enriched below; roughly 4.3% of the tested compounds scored in any of these assays.
Yeast superoxide = reduction of superoxide in aged yeast, primary screen, HTS. superoxide response (% of plate mean), % at 10 µM. hit rate 0.18% among 330,000. S. cerevisiae aged cells, superoxide DHE fluorescence; hits give low values. AID 2690, 2010;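 active = superoxide response under a set limit, about three screen SD below normal, cut at about 65% in these data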;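 also: yeast aged for seven days with compound at 30 °C before DHE staining; 100% = average MFI of all compound-treated wells on the plate with controls excluded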
dFosB act-1 = activators of delta FosB homodimer, primary screen, biochemical, fluorescence polarization, TAMRA-CDK5 oligo, single point. Protein FosB (Mus musculus), P13346. hit rate 0.99% among 340,000. activation, % at 25 µM. purified delta FosB; percent of positive-control signal above neutral wells. AID 493131, 2011;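 active = mean activation above about 17%, with every replicate also reaching it, limit read from the data, passing the limit was not always enough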
UBC13 inh = UBC13 polyubiquitin chain formation inhibitors, primary screen, biochemical, TR-FRET, uHTS. Ubiquitin-conjugating enzyme E2 N (Homo sapiens), P61088. inhibition, % at 20 µM. hit rate 0.47% among 330,000. AID 485273, 2010; in the data active = inhibition above about 45%, passing the limit was not always enough
Target sequence (P61088 whole entry, looked up): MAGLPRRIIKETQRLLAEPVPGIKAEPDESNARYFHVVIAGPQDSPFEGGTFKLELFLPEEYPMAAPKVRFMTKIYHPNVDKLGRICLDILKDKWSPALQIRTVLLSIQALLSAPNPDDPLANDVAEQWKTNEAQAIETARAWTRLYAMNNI
NR3A LBD binder = binders of NR3A ligand-binding domain, primary screen, biophysical, differential scanning fluorimetry, uHTS | Tm shift relative to glycine control, % at 25 µM | Glutamate receptor ionotropic, NMDA 3A (GRIN3A) ligand-binding domain | NR3A LBD differential scanning fluorimetry, Tm shift; 0% = protein alone, 100% = glycine-bound protein | AID 1259313, 2017 | hit rate 2.5% among 340,000;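 active = melting temperature shift of at least 10% of the positive control shift, at one fixed dose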
NALP1 yeast inh = NALP1 inflammasome inhibitors in reconstituted yeast, colorimetric, S. cerevisiae, triplicate retest. S. cerevisiae NALP1/ASC/caspase-1 growth, X-gal OD620, 72 h. inhibition, % at 10 µM. hit rate 0.61% among 280,000. AID 2071, 2009; in the data active = inhibition mostly above about 24%, no sharp cut-off; inactive = mostly below about 32%
dFosB act-2 = activators of mouse delta FosB DNA binding, confirmation, biochemical, fluorescence polarization, TAMRA-CDK5 oligo, cherry-picked samples; shares compounds with dFosB act-1; purified delta FosB; normalised: neutral wells 0, positive control 100; activation, % at 24.9 µM; 2,400 tested, under 10 active; AID 588690, 2011;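 active = highest replicate activation at or above 34% and every replicate reaching that threshold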;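 also: higher polarization means more probe DNA bound by delta FosB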
The depositor's hits bear a star; . = no result given.

SMILES	Yeast superoxide	dFosB act-1	UBC13 inh	NR3A LBD binder	NALP1 yeast inh	dFosB act-2
COc1ccc(/C=N/n2cnc3c([nH]c4ccc(C)cc43)c2=O)cc1CN1CCCC1	101	42*	1	-1	-6	2
CC1CCN(S(=O)(=O)c2ccc(NC(=O)Cc3cccs3)cc2)CC1	98	-11	-7	-3	-28	.
O=C(Nc1ccc(-c2nc3ccccc3[nH]2)cc1)c1c(F)c(F)c(F)c(F)c1F	96	29*	4	16*	10	0
CNS(=O)(=O)c1ccc(NC(=O)c2cc(-c3ccncc3)nc3ccc(Cl)cc23)cc1	101	69*	5	2	32	-1
COc1ccc(Br)cc1/C=C/C(=O)OCC(=O)NCCc1ccc(S(N)(=O)=O)cc1	87	22*	-1	-3	.	4
O=C(Nc1ccc(Cl)cc1)c1nc[nH]c1C(=O)NCCCNC(=O)c1[nH]cnc1C(=O)Nc1ccc(Cl)cc1	96	.	-15	.	.	.
Cc1cccc(C)c1OCC(O)CN1CCN(c2ccccn2)CC1 (configuration not stated)	100	7	20	1	-4	.
COc1ccc(NC(=O)Nc2nnc(CC(=O)Nc3ccccc3)s2)cc1	108	1	7	4	.	.
CCC(C)N(C(=O)CSc1nnc2ccccn12)C1CCS(=O)(=O)C1 (configuration not stated)	.	5	2	2	.	.
Cc1cccc(-c2nnc(SCC(=O)c3ccc(O)cc3O)n2C)c1	108	-1	0	3	-24	.
N#CNC(=Nc1ccccc1)SCc1ccc(C(=O)O)cc1	97	-1	-3	1	-8	.
COc1ccc(C2=NN(c3nc(-c4ccc(CNC(C)=O)cc4)cs3)C(c3ccco3)C2)cc1 (configuration not stated)	73	-10	-3	-3	25	.
CCOC(=O)c1c(C)[nH]c(C(=O)OCC(=O)Nc2cc(C)ccc2OC)c1C	101	23*	-23	3	-7	0
Clc1ccc(OCCN2CCCCC2)cc1Cl	105	-2	0	-7	47	.
Cc1ccc2c(C)c(C(=O)Nc3ccc(S(N)(=O)=O)cc3)oc2c1C	102	48*	2	-1	7	5
CC(=O)Nc1ccc(Nc2nc3ccccc3nc2NS(=O)(=O)c2ccccc2)cc1	101	6	9	4	.	.
Cc1ccc(C(=O)NCC(=O)Nc2ccc(C)c(S(=O)(=O)Nc3ccc(Cl)cc3)c2)s1	102	36*	-3	11*	0	0
COCCCNC(=O)Cn1nnc(-c2ccc(NC(=O)c3ccc(F)cc3)cc2)n1	99	35*	2	-2	19	8
CCOC(=O)C1=C(c2ccccc2)NC(=O)NC1c1cc(Cl)c(O)c(OC)c1 (configuration not stated)	89	-3	0	1	1	.
COc1cc(CNc2nc3c(C)cc(C)cc3s2)ccc1O	99	-8	0	1	17	.
CCc1cccc2c(C(=O)COC(=O)c3ccc(O)cc3)c[nH]c12	99	36*	-1	15*	37	4
O=C(NCc1ccc(F)cc1)C1CCCN(c2nc3ccsc3c(=O)s2)C1 (configuration not stated)	70	75*	16	0	-11	-8
Cc1cc(NC(=O)CSc2nnc(C)n2C)no1	91	1	6	-2	1	.
COc1ccc2oc(C(=O)OCC(=O)NCCc3ccc(S(N)(=O)=O)cc3)c(C)c2c1	98	26*	26	1	.	5
Cc1cccc(C(=O)N/N=C2\CS(=O)(=O)N(C)c3ccsc32)c1	86	26*	-13	-4	.	1
COc1cccc(/C=N/Nc2nnc3c(n2)[nH]c2ccccc23)c1OC	104	9	-32	-2	.	.

Screens as filed in PubChem BioAssay.
